According to PubChem BioAssay (NCATS):
Records with an inconclusive call do not appear. Where a call stands in place of a potency, no number is given. Activity calls are given as the source filed them. Calls come from the whole dose curve; as a rule, active = well fitted inhibition curve with a large enough effect; inconclusive = small, poorly fitted or top-dose-only effect; inactive = flat fitted curve, though single readings scatter.

The molecules below were run on Zika virus NS2B-NS3 protease (assay: Primary screen GU AMC qHTS for Zika virus inhibitors (AID 1347154; note: nearly all actives have a fitted effect of over 70% in size)). Settings: Zika NS2B-NS3 unlinked protease, AMC fluorogenic substrate; series mostly up to 54.1 µM.
How it was run: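 Unlinked Zika NS2B hydrophilic domain–NS3 protease complex at 25 nM in 10 mM Tris-HCl pH 8.0, 0.01% Tween 20, with an AMC peptide substrate. Fluorescence change (340/450 nm) over 15 min at room temperature, normalized to controls, fitted to 4-parameter Hill.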
Potency is the fitted concentration of half-maximal effect.

| SMILES | Potency |
| --- | --- |
| NCCCCNCCCN | inactive |
| Cc1cc(Cl)ccc1OCCCC(=O)NO | inactive |
| CC(C)c1ccc2c(c1)c(SC(C)(C)C)c(CC(C)(C)C(=O)O)n2Cc1ccc(Cl)cc1 | inactive |
| CC1(C)C(=O)N(CCN2CCC(C(=O)c3ccc(F)cc3)CC2)c2ccccc21 | inactive |
| O=C(NCCO[N+](=O)[O-])c1cccnc1 | inactive |
| CC(=O)NC[C@H]1CN(c2ccc(N3CCOCC3)c(F)c2)C(=O)O1 | inactive |
| COc1c2occc2cc2ccc(=O)oc12 | inactive |
| O=C(O)c1cccnc1Nc1cccc(C(F)(F)F)c1 | inactive |
| O=c1cc(N2CCOCC2)oc2c(-c3ccccc3)cccc12 | inactive |
| NNc1nncc2ccccc12 | inactive |
| Cc1ncc([N+](=O)[O-])n1CC(C)O (stereo unspecified) | inactive |
| O=C1c2ccccc2-c2n[nH]c3cccc1c23 | inactive |
| C[Se]CCC(N)C(=O)O (stereo unspecified) | inactive |
| O=C(O)c1cc(=O)c2c(OCC(O)COc3cccc4oc(C(=O)O)cc(=O)c34)cccc2o1 | inactive |
| N[C@@H](Cc1cc(I)c(Oc2cc(I)c(O)c(I)c2)c(I)c1)C(=O)O | inactive |
| Cc1cc(O)c2c(c1)C(=O)c1cc(O)cc(O)c1C2=O | inactive |
| Cc1cccc(C#Cc2ccccc2)n1 | inactive |
| Cc1nc(-c2ccc(OCC(C)C)c(C#N)c2)sc1C(=O)O | 21.5 µM (active) |
| Clc1ccc2c(N3CCN(CCCN4CCN(c5ccnc6cc(Cl)ccc56)CC4)CC3)ccnc2c1 | inactive |
| Cc1c(OCC(F)(F)F)ccnc1CS(=O)c1nc2ccccc2[nH]1 (stereo unspecified) | inactive |
| Nc1nc(N)c(N=O)c(OCC2CCCCC2)n1 | inactive |
